# The source made the active and inactive calls. Unless noted, no stated cut-off is given here; in the data, active means inhibition above about 80%; inactive means the rest. Non-standard residues stand in square brackets, D forms with d. Residues, ends and D or L forms follow the SMILES beside them. Dolaproine = CO[C@@H]([C@@H]1CCCN1)[C@@H](C)C(=O)O; Dil = CC[C@H](C)[C@H](NC)[C@@H](CC(=O)O)OC; NMeV = CN[C@H](C(=O)O)C(C)C
# Tests used:
# [1] = LFS_MB_P medulloblastoma growth inhibition, cell-based, chromothripsis tumors, cisplatin or BGB combos (AID 1671449); details: LFS_MB_P medulloblastoma cells;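 further: cells exposed for 96 hours; 0% = vehicle DMSO and 100% = killing by high DMSO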
# [2] = HDN33 neuroblastoma growth inhibition, cell-based, chromothripsis tumors, cisplatin or BGB combos (AID 1671450); details: HDN33 neuroblastoma cells, stronger effect = higher value;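 further: cells exposed to compound for four days; 0% = vehicle DMSO and 100% = cell killing by high DMSO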
# [3] = ICB984 medulloblastoma cell growth inhibition, synergistic combos for chromothripsis tumors, cisplatin or BGB combos (AID 1671451; call rule not given here;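 further: cells exposed for 96 hours before readout; 0% = vehicle DMSO and 100% = killing by high DMSO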); details: ICB984 medulloblastoma cells, drug combinations, stronger effect = higher value
# [4] = LFS_MB_1R medulloblastoma cell growth inhibition, synergistic combos for chromothripsis tumors, cisplatin or BGB combos (AID 1671452); details: LFS_MB_1R medulloblastoma cells, stronger effect = higher value;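 further: cells exposed for 96 hours before readout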
# [5] = HTB85 osteosarcoma cell growth inhibition, synergistic combos for chromothripsis tumors, BGB or cisplatin IC20 combos (AID 1671453); details: HTB85 osteosarcoma cells, drug combinations, stronger effect = higher value;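 further: cells exposed for 96 hours before readout; 0% = vehicle DMSO and 100% = high DMSO killing control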
# [6] = CRL2098 osteosarcoma cell growth inhibition, synergistic combos for chromothripsis tumors, BGB or cisplatin IC20 combos (AID 1671454); details: CRL2098 osteosarcoma cells, drug combinations, stronger effect = higher value;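 further: cells exposed for 96 h before readout; 0% = vehicle DMSO and 100% = killing by high DMSO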
# [7] = HD-MB03 medulloblastoma cell growth inhibition, synergistic combos for chromothripsis tumors, BGB or cisplatin IC20 combos (AID 1671455; in the data active means inhibition above about 83%;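 further: 0% = vehicle DMSO and 100% = high DMSO as cytotoxic control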); details: HD-MB03 medulloblastoma cells, stronger effect = higher value
# [8] = UWB1.289 ovarian carcinoma cell growth inhibition, synergistic combos for chromothripsis tumors, BGB or cisplatin combos (AID 1671456); details: UWB1.289 ovarian carcinoma cells, stronger effect = higher value;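 further: cells exposed to compound for four days; 0% = vehicle DMSO and 100% = killing by high DMSO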
# [9] = LFS_MB_2R medulloblastoma cell growth inhibition, synergistic combos for chromothripsis tumors, cisplatin combos (AID 1671457); details: LFS_MB_2R medulloblastoma cells, stronger effect = higher value;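 further: cells exposed to compound for four days before readout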
# [10] = MDA-MB-436 breast carcinoma cell growth inhibition, synergistic combos for chromothripsis tumors, BGB or cisplatin combos (AID 1671458; call rule not given here;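 further: cells exposed for 96 hours; 0% = vehicle DMSO and 100% = killing by high DMSO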); details: MDA-MB-436 breast carcinoma growth inhibition, drug combinations, stronger effect = higher value
# [11] = UWB1.289_BRCA1 ovarian cancer growth, cell-based, BGB or cisplatin combinations (AID 1671459); details: UWB1.289 BRCA1 ovarian carcinoma, drug combinations, stronger effect = higher value
# [12] = human astrocyte viability loss, single and combined drugs, cytotoxicity control for chromothriptic childhood tumor combination screen, cell-based, BGB or cisplatin IC20 combos (AID 1671460); details: Human astrocytes, drug combinations, stronger effect = higher value;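 further: cells exposed to compounds for 96 hours before viability readout; 0% = vehicle and 100% = killing control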
# [13] = growth inhibition of BT084 medulloblastoma cells, cell-based, ICGC_MB145, cisplatin and BGB IC40 combos (AID 1671461); details: drug combinations, stronger effect = higher value;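 further: cells exposed to drugs for 96 hours; 0% = vehicle DMSO and 100% = high DMSO full killing control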
# [14] = growth inhibition of RCMB18 medulloblastoma cells, cell-based, cisplatin and BGB IC40 combos (AID 1671462); details: stronger effect = higher value;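 further: cells exposed to compound for four days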
# [15] = growth inhibition of CRL1545 osteosarcoma cells, cell-based, cisplatin and BGB IC20 combos (AID 1671464); details: stronger effect = higher value;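 further: cells exposed to compound for 96 hours before readout; 0% = vehicle DMSO and 100% = high DMSO killing control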
# [16] = at 0.5 µM, stronger effect = higher value
# [17] = measured here: combination with BGB IC20, at 0.005 µM
# [18] = measured here: combination with BGB IC40, at 0.005 µM
# [19] = measured here: combination with BGB IC40, at 0.05 µM
# [20] = measured here: combination with cisplatin, at 0.5 µM, stronger effect = higher value
# [21] = measured here: combination with cisplatin, at 5 µM, stronger effect = higher value
# [22] = measured here: with BGB IC20 combination, at 0.5 µM
# [23] = measured here: with cisplatin IC20 combination, at 0.5 µM
# [24] = measured here: 5 uM single agent, at 5 µM
# [25] = measured here: combination with cisplatin, at 0.5 µM
# [26] = measured here: combination with cisplatin, at 5 µM
# [27] = measured here: with BGB IC20, at 0.5 µM
# [28] = measured here: with BGB IC20, at 5 µM
# [29] = measured here: with cisplatin IC20, at 0.5 µM
# [30] = measured here: with cisplatin IC20, at 5 µM
smiles,measurement,setting,value
CC1OC(CC(=O)O)CC2=C1C(=O)c1c(O)cccc1C2=O (stereo not drawn),inhibition,[1]; [16],13.6% (inactive)
same,inhibition,[1]; [17],-20.4%
same,inhibition,[1]; [18],-16.6%
same,inhibition,[1]; [19],120%
same,inhibition,[1]; [20],28.7%
same,inhibition,[1]; [21],128%
same,inhibition,"[2]; BGB combo, at 5 µM",100%
same,inhibition,[2]; at 0.5 µM,99.9% (active)
same,inhibition,"[2]; cisplatin combo, at 5 µM",99.9%
same,inhibition,[2]; [22],99.9%
same,inhibition,[2]; [23],99.9%
same,inhibition,"[2]; single agent, at 5 µM",99.9%
same,inhibition,"[3]; BGB IC20 combo, at 0.005 µM",101%
same,inhibition,"[3]; BGB IC40 combo, at 0.005 µM",102%
same,inhibition,"[3]; BGB IC40 combo, at 0.05 µM",102%
same,inhibition,[3]; at 0.5 µM,0.28% (inactive)
same,inhibition,"[3]; cisplatin combo, at 0.05 µM",102%
same,inhibition,"[3]; cisplatin combo, at 0.5 µM",10.8%
same,inhibition,"[3]; cisplatin combo, at 5 µM",102%
same,inhibition,[3]; [24],98.7%
same,inhibition,[4]; at 0.5 µM,106% (active)
same,inhibition,[4]; [19],101%
same,inhibition,[4]; [25],111%
same,inhibition,[4]; [26],106%
same,inhibition,[5]; at 0.5 µM,99.9% (active)
same,inhibition,[5]; [27],100%
same,inhibition,[5]; [28],100%
same,inhibition,[5]; [29],99.9%
same,inhibition,[5]; [30],99.7%
same,inhibition,"[5]; single agent, at 5 µM",99.7%
same,inhibition,[6]; at 0.5 µM,100% (active)
same,inhibition,"[6]; measured here: combination with BGB at IC20, at 0.5 µM",100%
same,inhibition,"[6]; measured here: combination with cisplatin at IC20, at 0.5 µM",100%
same,inhibition,[7]; at 0.5 µM,99.8% (active)
same,inhibition,"[7]; measured here: combo with BGB at IC20, at 0.5 µM",99.9%
same,inhibition,"[7]; measured here: combo with cisplatin at IC20, at 0.5 µM",99.8%
same,inhibition,[8]; at 0.5 µM,102% (active)
same,inhibition,"[8]; measured here: inhibition with BGB combination, at 0.05 µM",65.9%
same,inhibition,"[8]; measured here: inhibition with cisplatin combination, at 0.05 µM",91.2%
same,inhibition,[9]; at 0.5 µM,106% (active)
same,inhibition,[9]; [25],105%
same,inhibition,[9]; [26],105%
same,inhibition,[10]; at 0.5 µM,102% (active)
same,inhibition,"[10]; measured here: BGB combination, at 0.5 µM",103%
same,inhibition,"[10]; measured here: BGB combination, at 5 µM",103%
same,inhibition,"[10]; measured here: cisplatin combination, at 0.5 µM",101%
same,inhibition,"[10]; measured here: cisplatin combination, at 5 µM",109%
same,inhibition,"[11]; BGB combination, concentration series, at 5 µM",121%
same,inhibition,[11]; at 0.5 µM,111% (active)
same,inhibition,"[11]; cisplatin combination, concentration series, at 5 µM",132%
same,inhibition,[12]; at 0.5 µM,102% (active)
same,inhibition,"[12]; measured here: combo with BGB IC20, at 0.5 µM",105%
same,inhibition,"[12]; measured here: combo with cisplatin IC20, at 0.5 µM",101%
same,inhibition,[13]; at 0.5 µM,106% (active)
same,inhibition,"[13]; cisplatin combination, at 0.5 µM",108%
same,inhibition,"[13]; cisplatin combination, at 5 µM",110%
same,inhibition,"[13]; measured here: BGB IC40 combination 0.05 uM, at 0.05 µM",67.7%
same,inhibition,"[13]; single agent, at 5 µM",107%
same,inhibition,[14]; at 0.5 µM,99.3% (active)
same,inhibition,"[14]; cisplatin combo, at 5 µM",103%
same,inhibition,"[14]; measured here: BGB IC40 combination, at 0.05 µM",97.5%
same,inhibition,[14]; [25],102%
same,inhibition,"[14]; single agent, at 5 µM",101%
same,inhibition,[15]; at 0.5 µM,99.9% (active)
same,inhibition,[15]; [22],99.9%
same,inhibition,[15]; [23],99.9%
same,inhibition,"[15]; single agent, at 0.05 µM",99.9%
same,inhibition,"[15]; single agent, at 5 µM",99.9%
CC[C@H](C)[C@@H]([C@@H](CC(=O)N1CCC[C@H]1[C@H](OC)[C@@H](C)C(=O)N[C@@H](Cc1ccccc1)C(=O)O)OC)N(C)C(=O)[C@@H](NC(=O)[C@@H](NC)C(C)C)C(C)C (H-[NMeV]V[Dil][Dolaproine]F-OH),inhibition,[1]; [16],-34.4% (inactive)
same,inhibition,[1]; [17],-15%
same,inhibition,[1]; [18],-52.5%
same,inhibition,[1]; [19],-31.6%
same,inhibition,[1]; [20],-31.7%
same,inhibition,[1]; [21],13.5%
same,inhibition,"[2]; BGB combo, at 5 µM",68.3%
same,inhibition,[2]; at 0.5 µM,71.4% (inactive)
same,inhibition,"[2]; cisplatin combo, at 5 µM",69.6%
same,inhibition,[2]; [22],62.6%
same,inhibition,[2]; [23],60.4%
same,inhibition,"[2]; single agent, at 5 µM",96.5%
same,inhibition,"[3]; BGB IC20 combo, at 0.005 µM",-18.1%
same,inhibition,"[3]; BGB IC40 combo, at 0.005 µM",-4.8%
same,inhibition,"[3]; BGB IC40 combo, at 0.05 µM",21.2%
same,inhibition,[3]; at 0.5 µM,-6.87% (inactive)
same,inhibition,"[3]; cisplatin combo, at 0.05 µM",17.4%
same,inhibition,"[3]; cisplatin combo, at 0.5 µM",-3.43%
same,inhibition,"[3]; cisplatin combo, at 5 µM",-11.7%
same,inhibition,[3]; [24],-7.94%
same,inhibition,[4]; at 0.5 µM,-16.4% (inactive)
same,inhibition,[4]; [19],-34.7%
same,inhibition,[4]; [25],-7.82%
same,inhibition,[4]; [26],15.8%
same,inhibition,[5]; at 0.5 µM,55.8% (inactive)
same,inhibition,[5]; [27],69.6%
same,inhibition,[5]; [28],59.7%
same,inhibition,[5]; [29],20.4%
same,inhibition,[5]; [30],67.1%
same,inhibition,"[5]; single agent, at 5 µM",86.4%
